For orientation: inhibition means the share of the control response that was lost under treatment.

Values without a mark were called inactive. The rule behind the calls is not given here.

In this test the target is Pantothenate synthetase (Mycobacterium tuberculosis (strain ATCC 25618 / H37Rv)) (UniProt P9WIL5). The test can be described thus: Coupled enzyme confirmation of inhibitors against recombinant Mtb PanC (AID 375).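 Note: 0% = full reaction with vehicle and 100% = no enzyme background.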 The note with it: coupled enzyme assay; at 10 µM, active compounds read high.
Chain of Pantothenate synthetase (Mycobacterium tuberculosis (strain ATCC 25618 / H37Rv)) (P9WIL5 whole entry, looked up): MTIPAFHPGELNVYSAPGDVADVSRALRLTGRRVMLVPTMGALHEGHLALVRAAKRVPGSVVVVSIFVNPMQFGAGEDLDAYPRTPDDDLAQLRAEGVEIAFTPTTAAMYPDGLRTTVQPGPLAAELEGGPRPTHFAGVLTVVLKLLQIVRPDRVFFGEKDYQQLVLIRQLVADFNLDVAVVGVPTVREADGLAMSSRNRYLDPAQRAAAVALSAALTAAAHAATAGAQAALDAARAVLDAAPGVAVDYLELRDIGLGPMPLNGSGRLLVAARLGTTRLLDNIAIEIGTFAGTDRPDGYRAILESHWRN
Turning to `COc1ccc(C2C(C(=O)N3CCC(C)CC3)c3ccccc3C(=O)N2C)cc1` (centres undefined), the inhibition is 0%. The figure for `COc1cc2c(cc1OC)CN(C(=O)COc1ccc(C)c(C)c1)CC2` is 1%. Under `Cc1ccc2[nH]c3c(N4CCOCC4)ncnc3c2c1` stands 0%. Under `Cn1c(-c2ccc(F)cc2)cnc1NCc1ccccc1` stands 0%; under `COc1ccc(-n2c(Cc3cccn3C)nnc2SCC(=O)Nc2ccc(Cl)cc2)cc1`, 0%.

As for `CC1(C)CC(=O)C(C=Nc2ccc3c(c2)OCO3)=C(O)C1`, the inhibition was 7%. Under `CCC1CCCCN1C(=O)C1CC(c2cc(Cl)c(OC)cc2OC)=NO1` (centres undefined) stands 1%. Under `N#Cc1cc2sc3nnc(-c4ccncc4)n3c2cc1C#N` stands 0%; under `O=C(NCCC1=CCCCC1)C1CC(=O)N(C2CCCCCC2)C1` (centres undefined), 2%.

As for `O=C(CN1CCN(c2nc(-c3ccccc3)cs2)CC1)Nc1ccc2c(c1)OCO2`, the inhibition was 4%. The figure for `Cc1cc(=O)oc2ccc(OCC(=O)N3CCC(C)CC3)cc12` is 0%. Take `CCS(=O)(=O)c1nc2ccccc2n1Cc1ccccc1Cl`: the inhibition is 1%. Take `ON1C2CCCCC2N(O)C1c1c(F)c(F)c(F)c(F)c1F` (centres undefined): the inhibition is 7%. As for `CCn1cc(C(=O)Nc2cc3c(cc2NC(C)=O)OCCO3)c(=O)c2ccc(C)nc21`, the inhibition is 1%. The figure for `CCCNS(=O)(=O)c1ccc(OCC(=O)Nc2ccccc2F)cc1` is 0%. The figure for `Cc1nn(-c2ccc(F)cc2)c2sc(C(=O)N3CCCCCC3)cc12` is 0%; for `Cc1nc(-c2ccc(NC(=O)c3cccs3)cc2)cs1` it is 0%. Turning to `COc1ccc(S(=O)(=O)N(C)C2CCN(C)CC2)cc1`, the inhibition is 0%. Turning to `CCCN(CCO)Cc1cccc(Br)c1`, the inhibition is 3%.

In the case of `OCc1cn(-c2ccccc2)nc1-c1ccc2c(c1)OCCO2`, the inhibition was 0%.

Consider `Cc1csc(NC(=O)c2ccoc2C)n1`, for which the inhibition was 0%.

As for `COc1ccccc1-c1c(C)nn2c(C)c(C(C)=O)cnc12`, the inhibition was 3%. Under `CCCC1CCC(C(=O)Nn2cnc3ccccc3c2=O)CC1` (centres undefined) stands 1%; under `CN(C)c1ccc(/C=C/c2ccncc2)cc1`, 1%.

For the origin of these results see PubChem BioAssay.
